# From PubChem
# An excerpt weighted towards active compounds, which were near 1.8% of everything screened.
# Bfl-1 A1 inh = inhibitors of the anti-apoptotic protein A1, read as caspase activation | MEF A1-2A-BIM cells, Caspase-Glo 3/7 luminescence, 3 h; percent of clofoctol response, vehicle zero | caspase activation, % (no concentration beside the values) | 330,000 compounds, 0.066% hits;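 active = over half of replicate activation scores above 10%, or exactly half above 10 with the replicate mean above 10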
# AI-2 QS mod = modulates the Vibrio harveyi AI-2 quorum sensing system; Vibrio harveyi JMH597 AI-2 luminescence/OD600 ratio, 9 h; active compounds read low; strain lacks LuxN and CqsS sensors; 0 = neutral-control median; activity change, % at 7.5 µM; 300,000 compounds, 0.4% hits; in the data active = activity change below about -75%, passing the limit was not always enough;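 note: luminescence divided by OD600 gain over 9 h not by final OD600 alone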
# aDG glyco act = increases alpha dystroglycan glycosylation; AID 624168; 360,000 compounds, 0.22% hits; Pro5-aDG cells, alpha-DG glycosylation AlphaScreen (IIH6); 0% Pro5, 100% B10-LARGE cell signal; activation, % at 10 µM;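 active = activation of at least 8% versus controls, or a plate z-score of at least 8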;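 note: Pro5 are CHO cells carrying HIG-tagged alpha-DG that lacks glycosylation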
# Mot1-301 SUMO = blocks SUMOylation pathway, rescuing yeast Mot1-301 growth; S. cerevisiae Mot1-301 growth rescue, ATP luminescence, 38.5C; percent above DMSO median, 100 means doubled; growth rescue, % at 18.8 µM; 320,000 compounds, 1% hits;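 active = every valid replicate shows activation above 250% relative to neutral control wells; inactive = the rest, any valid replicate at or below 250%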;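 note: OY570 slx delta 5 strain wells were the positive control but not used for scaling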
# ARNT-TACC3 inh = disruptors of human ARNT/TACC3 interaction | Q9Y6A5 | AlphaScreen His-ARNT PAS-B/GST-TACC3 binding, luminescence; TACC3 fragment carries E629A point mutation | inhibition, % at 9.99 µM | 390,000 compounds, 0.66% hits | AID 623870;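 active = mean inhibition of replicates at least 50% and at least half of replicates each reaching 50%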;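 note: 0% = complete ARNT plus TACC3 wells and 100% = ARNT alone without TACC3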
# Mot1 SUMO dose = SUMO pathway inhibitors in yeast Mot1-301 growth | AID 493004 | S. cerevisiae Mot1-301 galactose growth, ATP luminescence, 24 h; -100 = growth of slx-deleted rescue strain | 2,300 tested, under 10 active | shares compounds with Mot1-301 SUMO | growth activity, percent, % at 42 µM;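 active = Signal drops as the depositor expects, and the fitted half-maximal dose is no more than ten times the top valid tested dose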;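 note: more negative values mean stronger growth rescue toward the control strain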
# Starred values were filed as active, the others as inactive; . = not tested or not shown; + = active, no number; [ ] = dose if it differs, or a comment.
SMILES,Bfl-1 A1 inh,AI-2 QS mod,aDG glyco act,Mot1-301 SUMO,ARNT-TACC3 inh,Mot1 SUMO dose
COc1cc(O)sc1C=Nc1ccc(Cl)cc1,-6,-4,-1,570,13,.
O=C(CSc1nccc(=O)[nH]1)c1cc2ccccc2o1,-1,3,0,586*,1,0
Cc1cc(NS(=O)(=O)c2ccc(CC(C)C)cc2)no1,0,-59,0,33,2,.
O=c1[nH]c(=O)n(Cc2ccccc2)c2c1C(C(F)(F)F)(C(F)(F)F)N=C(c1ccco1)N2,0,11,0,32,-4,.
Cc1ccc(S(=O)(=O)N2CCN(C(=O)CSc3nc(N)cc(=O)[nH]3)CC2)c(C)c1,0,-3,0,482*,1,0
Cc1ccc(N=c2c([N+](=O)[O-])nn(-c3ccc4c(c3)OCCO4)n2O)cc1F,1,11,0,8,1,.
Cc1ccc(C(=O)NCCN2CCOCC2)cc1,0,13,0,-14,-4,.
Cc1ccc(NC(=O)N[C@H](C(=O)O)C(C)C)c(C)c1,0,14,1,830*,0,0
O=[N+]([O-])c1c(NCCCO)cc(Sc2nc3ccccc3s2)c2nonc12,0,-8,0,782*,4,-2
Cc1ccc(NC(=O)CSc2nnc(-c3cc(C)[nH]n3)n2N)cc1,2,8,0,8,2,.
C[C@@H]1CN([C@@H](C)CO)C(=O)c2cccc(NC(=O)C3CC3)c2O[C@@H]1CN(C)Cc1ccc(C(=O)O)cc1,.,.,.,.,-3,.
CCC(c1nnnn1C1CCCC1)N1CCN(c2cccc(OC)c2)CC1 (stereo not given),-1,24,0,747*,.,0[21 µM]
CC(C)CN(C(=O)COC(=O)c1ccc2c(c1)OCO2)c1c(N)n(Cc2ccccc2)c(=O)[nH]c1=O,0,.,0,710*,0,1
CCOC(=O)N1CCN(S(=O)(=O)c2ccc(OC)c(Cl)c2)CC1,-1,-9,0,-3,0,.
Cc1c(NP(=O)(c2ccc(Br)cc2)c2ccc(Br)cc2)c(=O)n(-c2ccccc2)n1C,-1,13,0,381*,7,0
c1ccc(SCc2nc(-c3ccncc3)n[nH]2)nc1,0,19,0,0,3,.
CCSc1nnc(-c2ccc(S(=O)(=O)N3CCOCC3)cc2)n1CC1CCCO1 (stereo not given),0,19,0,137,-1,.
O=C(Nc1ccccc1SC(=O)c1ccccc1)c1ccccc1,.,.,0,.,.,.
CC(C(=O)Nc1ccccc1-c1ccccc1)N1CCN(Cc2ccccc2)CC1 (stereo not given),1,8,0,528*,2,0
O=C(COc1cnc2ccccc2n1)NCCC1=CCCCC1,0,-10,0,+,3,-1
Cn1cc(/C=N/NC(=O)c2cc3cc(Br)ccc3o2)c2ccccc21,0,24,0,7,.,.
O=C(CCSCCC(=O)NN=Cc1ccccc1)NN=Cc1ccccc1,.,.,0,.,.,.
CCCCNS(=O)(=O)c1ccc(OC)cc1,-1,11,0,495*,-9,0
CCOC(=O)CNC(=O)c1cccnc1,1,16,0,+,11,0
O=C(CCN1C(=O)S/C(=C/c2ccccc2)C1=O)Nc1ccc(O)c(C(=O)O)c1,2,28,0,435*,-2,0
COc1cccc(CNC(=O)c2ccc(NC(=O)CC3SC(N4CCCCC4)=NC3=O)cc2)c1 (stereo not given),1,.,0,-18,7,.
O=S(=O)(NCC1CCCN(Cc2ccccc2O)C1)c1cccc2cccnc12 (stereo not given),2,1,0,384*,0,2
O=C(c1ccccc1F)N1CCCc2ccccc21,1,-9,0,495*,-8,0
COc1ccc(C=NNC(=O)c2ccccc2NS(=O)(=O)c2cccs2)cc1O,1,.,0,-10,4,.
